# Tests used:
# Assay in all cases: DAPPL (digital affinity profiling via proximity ligation, sequencing); 10 mM Tris-HCl pH 7.5, 50 mM NaCl, 1 mM DTT, 4% glycerol, room temperature, 30 min; GST-TFs on glutathione beads, 16-mer random dsDNA library, 0.1% formaldehyde crosslink after washing; high values mean tight binding
# [1] = molecular target: T1, FLI1 (Homo sapiens, UniProt Q01543 1-452); conditions: protein: recombinant; tags: N-terminal GST; dsDNA, one strand shown
# T1 sequence: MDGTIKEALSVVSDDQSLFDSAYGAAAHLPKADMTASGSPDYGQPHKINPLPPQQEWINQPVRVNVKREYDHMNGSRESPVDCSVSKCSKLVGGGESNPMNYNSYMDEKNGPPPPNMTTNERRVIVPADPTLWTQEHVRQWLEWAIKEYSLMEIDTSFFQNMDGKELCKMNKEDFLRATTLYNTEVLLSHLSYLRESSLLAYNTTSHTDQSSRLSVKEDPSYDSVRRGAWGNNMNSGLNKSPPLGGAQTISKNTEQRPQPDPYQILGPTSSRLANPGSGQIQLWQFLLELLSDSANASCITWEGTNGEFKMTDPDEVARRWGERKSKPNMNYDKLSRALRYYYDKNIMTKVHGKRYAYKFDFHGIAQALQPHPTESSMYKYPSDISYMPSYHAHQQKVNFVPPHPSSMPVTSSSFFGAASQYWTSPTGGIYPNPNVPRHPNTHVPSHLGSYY
# Outline: (§1)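 Binding signal is given per hexamer as its read frequency for a factor divided by its frequency in the tag-only sample. GST-fused human transcription factors were expressed in yeast, captured on glutathione beads, barcoded with DNA and pooled with that sample, then incubated with 200 nmole of a 16-mer random double-stranded DNA library in Tris/NaCl/DTT/glycerol buffer for 30 min at room temperature. The pools were then washed, crosslinked, proximity-ligated, amplified by PCR and sequenced on an Illumina NextSeq500.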
# [2] = molecular target: T2, ELK1 (Homo sapiens, UniProt P19419 1-428); conditions: protein: recombinant; tags: N-terminal GST; dsDNA, one strand shown
# T2 sequence: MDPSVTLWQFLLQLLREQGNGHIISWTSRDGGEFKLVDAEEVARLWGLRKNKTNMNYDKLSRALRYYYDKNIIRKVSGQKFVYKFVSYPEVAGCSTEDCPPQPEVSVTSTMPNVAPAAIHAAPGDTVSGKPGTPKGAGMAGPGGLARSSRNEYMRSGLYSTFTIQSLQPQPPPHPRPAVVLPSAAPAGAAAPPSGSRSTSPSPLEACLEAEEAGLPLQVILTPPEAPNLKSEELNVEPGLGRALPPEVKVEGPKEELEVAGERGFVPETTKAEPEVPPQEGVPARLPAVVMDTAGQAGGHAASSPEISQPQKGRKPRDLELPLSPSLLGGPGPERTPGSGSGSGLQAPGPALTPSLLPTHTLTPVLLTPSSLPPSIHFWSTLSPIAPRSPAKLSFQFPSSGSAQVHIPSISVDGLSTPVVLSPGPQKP
# Outline: as §1
# [3] = molecular target: T3, GABPA (Homo sapiens, UniProt Q06546 1-454); conditions: protein: recombinant; tags: N-terminal GST; dsDNA, one strand shown
# T3 sequence: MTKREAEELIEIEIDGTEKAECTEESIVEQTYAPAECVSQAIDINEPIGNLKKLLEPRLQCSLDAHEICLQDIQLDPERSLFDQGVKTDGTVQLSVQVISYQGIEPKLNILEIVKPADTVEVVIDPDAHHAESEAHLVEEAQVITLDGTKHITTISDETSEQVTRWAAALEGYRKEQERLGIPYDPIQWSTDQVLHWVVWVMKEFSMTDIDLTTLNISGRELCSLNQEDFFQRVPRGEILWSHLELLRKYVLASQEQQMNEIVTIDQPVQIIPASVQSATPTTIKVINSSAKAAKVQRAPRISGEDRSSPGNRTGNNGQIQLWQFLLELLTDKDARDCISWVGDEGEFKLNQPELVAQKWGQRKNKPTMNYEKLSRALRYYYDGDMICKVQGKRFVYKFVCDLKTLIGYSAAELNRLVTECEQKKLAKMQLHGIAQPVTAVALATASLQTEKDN
# Outline: as §1
# [4] = molecular target: T4, ERG (Homo sapiens, UniProt P11308 1-479); conditions: protein: recombinant; tags: N-terminal GST; dsDNA, one strand shown
# T4 sequence: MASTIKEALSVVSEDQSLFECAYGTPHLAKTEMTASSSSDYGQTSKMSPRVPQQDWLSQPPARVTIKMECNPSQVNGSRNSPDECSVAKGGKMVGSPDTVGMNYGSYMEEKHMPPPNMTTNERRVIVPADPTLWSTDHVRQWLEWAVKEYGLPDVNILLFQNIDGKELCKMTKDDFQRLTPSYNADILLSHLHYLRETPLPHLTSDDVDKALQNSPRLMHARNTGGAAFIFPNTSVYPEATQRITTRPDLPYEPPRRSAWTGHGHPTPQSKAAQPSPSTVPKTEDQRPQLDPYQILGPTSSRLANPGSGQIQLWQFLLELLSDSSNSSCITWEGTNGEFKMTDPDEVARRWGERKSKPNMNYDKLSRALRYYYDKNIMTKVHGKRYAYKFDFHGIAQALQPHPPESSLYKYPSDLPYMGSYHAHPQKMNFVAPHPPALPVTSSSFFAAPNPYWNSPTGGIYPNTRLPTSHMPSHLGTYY
# Outline: as §1
# [5] = molecular target: ELF1 (Homo sapiens, UniProt P32519 1-619); conditions: protein: recombinant; tags: N-terminal GST; dsDNA, one strand shown
# Outline: as §1
# [6] = molecular target: T5, EHF (Homo sapiens, UniProt Q9NZC4 1-300); conditions: protein: recombinant; tags: N-terminal GST; dsDNA, one strand shown
# T5 sequence: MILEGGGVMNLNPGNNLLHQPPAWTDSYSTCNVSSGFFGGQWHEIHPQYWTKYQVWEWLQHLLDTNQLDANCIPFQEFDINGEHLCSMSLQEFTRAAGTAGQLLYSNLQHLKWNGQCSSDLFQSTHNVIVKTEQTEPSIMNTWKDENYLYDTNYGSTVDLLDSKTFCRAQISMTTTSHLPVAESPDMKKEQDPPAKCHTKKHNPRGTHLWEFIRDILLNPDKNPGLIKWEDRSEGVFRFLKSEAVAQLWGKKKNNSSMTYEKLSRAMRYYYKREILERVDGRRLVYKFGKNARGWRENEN
# Outline: as §1
# [7] = molecular target: SPI1 (Homo sapiens, UniProt P17947 1-270); conditions: protein: recombinant; tags: N-terminal GST; dsDNA, one strand shown
# Outline: as §1
# [8] = molecular target: SPIB (Homo sapiens, UniProt Q01892 1-262); conditions: protein: recombinant; tags: N-terminal GST; dsDNA, one strand shown
# Outline: as §1
# [9] = molecular target: T6, ELK3 (Homo sapiens, UniProt P41970 1-407); conditions: protein: recombinant; tags: N-terminal GST; dsDNA, one strand shown
# T6 sequence: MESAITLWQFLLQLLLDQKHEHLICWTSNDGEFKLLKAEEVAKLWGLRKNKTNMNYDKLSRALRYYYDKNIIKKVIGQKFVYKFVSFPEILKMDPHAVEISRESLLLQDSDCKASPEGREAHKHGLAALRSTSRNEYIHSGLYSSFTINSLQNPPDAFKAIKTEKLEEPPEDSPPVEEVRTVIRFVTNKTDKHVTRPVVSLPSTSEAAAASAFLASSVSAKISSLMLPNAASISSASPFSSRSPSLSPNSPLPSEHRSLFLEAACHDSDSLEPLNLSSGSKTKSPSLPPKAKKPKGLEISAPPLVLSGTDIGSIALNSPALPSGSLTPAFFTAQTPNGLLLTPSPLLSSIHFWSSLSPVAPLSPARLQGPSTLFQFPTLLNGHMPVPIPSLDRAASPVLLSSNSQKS
# Outline: as §1
# [10] = molecular target: T7, FEV (Homo sapiens, UniProt Q99581 1-238); conditions: protein: recombinant; tags: N-terminal GST; dsDNA, one strand shown
# T7 sequence: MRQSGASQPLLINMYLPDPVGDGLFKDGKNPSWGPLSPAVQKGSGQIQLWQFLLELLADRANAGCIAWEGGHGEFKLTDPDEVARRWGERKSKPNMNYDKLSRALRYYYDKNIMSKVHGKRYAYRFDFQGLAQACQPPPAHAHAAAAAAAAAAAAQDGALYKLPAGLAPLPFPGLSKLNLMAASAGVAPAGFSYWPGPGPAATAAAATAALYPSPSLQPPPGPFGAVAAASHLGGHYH
# Outline: as §1
# [11] = molecular target: ETV5 (Homo sapiens, UniProt P41161 1-510); conditions: protein: recombinant; tags: N-terminal GST; dsDNA, one strand shown
# Outline: as §1
# [12] = molecular target: HSF1 (Homo sapiens, UniProt Q00613 1-529); conditions: protein: recombinant; tags: N-terminal GST; chain copies: 3; dsDNA, one strand shown
# Outline: as §1
# [13] = molecular target: T8, SPIC (Homo sapiens, UniProt Q8N5J4 1-248); conditions: protein: recombinant; tags: N-terminal GST; dsDNA, one strand shown
# T8 sequence: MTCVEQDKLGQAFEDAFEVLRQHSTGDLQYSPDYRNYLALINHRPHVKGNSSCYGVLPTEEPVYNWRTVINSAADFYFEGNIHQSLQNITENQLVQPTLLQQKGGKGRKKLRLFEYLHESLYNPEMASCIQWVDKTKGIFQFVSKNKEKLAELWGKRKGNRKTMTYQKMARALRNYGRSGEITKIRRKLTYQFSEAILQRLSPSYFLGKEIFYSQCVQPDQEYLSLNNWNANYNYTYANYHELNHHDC
# Outline: as §1
# [14] = molecular target: ELF4 (Homo sapiens, UniProt Q99607 1-663); conditions: protein: recombinant; tags: N-terminal GST; dsDNA, one strand shown
# Outline: as §1
# [15] = molecular target: T9, ELK4 (Homo sapiens, UniProt P28324-2 1-405); conditions: protein: recombinant; tags: N-terminal GST; dsDNA, one strand shown
# T9 sequence: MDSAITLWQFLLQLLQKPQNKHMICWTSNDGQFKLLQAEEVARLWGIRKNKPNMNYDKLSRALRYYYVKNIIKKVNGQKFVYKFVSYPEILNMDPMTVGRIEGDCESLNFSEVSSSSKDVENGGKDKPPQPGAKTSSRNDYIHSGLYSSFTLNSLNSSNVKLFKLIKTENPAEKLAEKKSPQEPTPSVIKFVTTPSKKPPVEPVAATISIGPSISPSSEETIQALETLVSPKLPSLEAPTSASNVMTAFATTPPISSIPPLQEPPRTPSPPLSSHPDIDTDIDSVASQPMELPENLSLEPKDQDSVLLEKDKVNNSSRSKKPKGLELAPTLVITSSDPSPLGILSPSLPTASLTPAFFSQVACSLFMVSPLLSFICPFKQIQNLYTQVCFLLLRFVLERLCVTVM
# Outline: as §1
# [16] = molecular target: T10, ETV2 (Homo sapiens, UniProt O00321 1-342); conditions: protein: recombinant; tags: N-terminal GST; dsDNA, one strand shown
# T10 sequence: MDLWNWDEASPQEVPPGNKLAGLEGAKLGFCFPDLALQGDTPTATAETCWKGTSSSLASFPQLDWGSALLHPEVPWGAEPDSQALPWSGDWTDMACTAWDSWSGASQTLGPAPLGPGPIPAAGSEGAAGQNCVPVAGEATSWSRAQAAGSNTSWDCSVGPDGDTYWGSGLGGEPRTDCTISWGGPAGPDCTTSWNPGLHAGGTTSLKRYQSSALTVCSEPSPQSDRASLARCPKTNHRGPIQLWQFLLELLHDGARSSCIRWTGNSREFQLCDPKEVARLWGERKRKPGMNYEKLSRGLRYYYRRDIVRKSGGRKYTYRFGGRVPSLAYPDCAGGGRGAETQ
# Outline: as §1
# [17] = molecular target: T11, ELF3 (Homo sapiens, UniProt P78545 1-371); conditions: protein: recombinant; tags: N-terminal GST; dsDNA, one strand shown
# T11 sequence: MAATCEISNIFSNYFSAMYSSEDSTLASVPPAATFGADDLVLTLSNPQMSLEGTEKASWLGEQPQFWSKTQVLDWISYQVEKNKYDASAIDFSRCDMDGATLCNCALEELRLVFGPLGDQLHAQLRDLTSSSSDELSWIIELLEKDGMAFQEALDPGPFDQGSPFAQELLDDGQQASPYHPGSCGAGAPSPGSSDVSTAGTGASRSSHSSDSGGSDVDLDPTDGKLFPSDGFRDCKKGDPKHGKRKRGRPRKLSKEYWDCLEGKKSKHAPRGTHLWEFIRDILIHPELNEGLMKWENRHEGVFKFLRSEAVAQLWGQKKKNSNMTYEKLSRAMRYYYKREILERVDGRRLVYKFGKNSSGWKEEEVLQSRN
# Outline: as §1
# [18] = molecular target: CRX (Homo sapiens, UniProt O43186 1-299); conditions: protein: recombinant; tags: N-terminal GST; dsDNA, one strand shown
# Outline: as §1
# [19] = molecular target: ETV1 (Homo sapiens, UniProt P50549 1-477); conditions: protein: recombinant; tags: N-terminal GST; dsDNA, one strand shown
# Outline: as §1
# CRX, sequence (O43186 whole entry): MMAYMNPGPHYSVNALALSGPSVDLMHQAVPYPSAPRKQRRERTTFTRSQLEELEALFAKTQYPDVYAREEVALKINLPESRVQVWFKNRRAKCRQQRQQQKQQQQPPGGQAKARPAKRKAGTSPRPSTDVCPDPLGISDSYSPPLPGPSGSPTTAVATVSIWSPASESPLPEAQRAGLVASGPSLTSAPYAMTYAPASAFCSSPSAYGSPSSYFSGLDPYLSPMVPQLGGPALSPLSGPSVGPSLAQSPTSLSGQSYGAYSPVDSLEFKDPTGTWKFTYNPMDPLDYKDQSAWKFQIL
# ETV1, sequence (P50549 whole entry): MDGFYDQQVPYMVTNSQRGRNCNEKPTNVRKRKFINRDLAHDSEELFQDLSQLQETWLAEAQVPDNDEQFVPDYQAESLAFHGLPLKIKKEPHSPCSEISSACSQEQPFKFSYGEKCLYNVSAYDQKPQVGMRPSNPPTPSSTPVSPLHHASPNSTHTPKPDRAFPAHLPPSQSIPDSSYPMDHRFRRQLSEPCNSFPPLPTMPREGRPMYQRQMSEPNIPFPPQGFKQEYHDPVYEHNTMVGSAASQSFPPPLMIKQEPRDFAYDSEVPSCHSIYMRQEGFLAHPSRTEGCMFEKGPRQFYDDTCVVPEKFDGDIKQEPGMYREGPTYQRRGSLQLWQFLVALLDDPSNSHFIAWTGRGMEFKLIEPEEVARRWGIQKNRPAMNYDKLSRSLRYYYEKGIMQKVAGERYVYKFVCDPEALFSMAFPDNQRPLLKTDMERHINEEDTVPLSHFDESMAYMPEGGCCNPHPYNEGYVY
# SPIB, sequence (Q01892 whole entry): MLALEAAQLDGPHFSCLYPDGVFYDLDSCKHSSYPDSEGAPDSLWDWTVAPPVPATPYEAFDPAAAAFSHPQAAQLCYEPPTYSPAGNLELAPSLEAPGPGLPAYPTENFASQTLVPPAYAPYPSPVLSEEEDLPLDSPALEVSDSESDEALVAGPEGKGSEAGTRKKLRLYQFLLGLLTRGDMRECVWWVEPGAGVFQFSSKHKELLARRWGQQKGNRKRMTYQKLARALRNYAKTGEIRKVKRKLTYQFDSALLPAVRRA
# ELF4, sequence (Q99607 whole entry): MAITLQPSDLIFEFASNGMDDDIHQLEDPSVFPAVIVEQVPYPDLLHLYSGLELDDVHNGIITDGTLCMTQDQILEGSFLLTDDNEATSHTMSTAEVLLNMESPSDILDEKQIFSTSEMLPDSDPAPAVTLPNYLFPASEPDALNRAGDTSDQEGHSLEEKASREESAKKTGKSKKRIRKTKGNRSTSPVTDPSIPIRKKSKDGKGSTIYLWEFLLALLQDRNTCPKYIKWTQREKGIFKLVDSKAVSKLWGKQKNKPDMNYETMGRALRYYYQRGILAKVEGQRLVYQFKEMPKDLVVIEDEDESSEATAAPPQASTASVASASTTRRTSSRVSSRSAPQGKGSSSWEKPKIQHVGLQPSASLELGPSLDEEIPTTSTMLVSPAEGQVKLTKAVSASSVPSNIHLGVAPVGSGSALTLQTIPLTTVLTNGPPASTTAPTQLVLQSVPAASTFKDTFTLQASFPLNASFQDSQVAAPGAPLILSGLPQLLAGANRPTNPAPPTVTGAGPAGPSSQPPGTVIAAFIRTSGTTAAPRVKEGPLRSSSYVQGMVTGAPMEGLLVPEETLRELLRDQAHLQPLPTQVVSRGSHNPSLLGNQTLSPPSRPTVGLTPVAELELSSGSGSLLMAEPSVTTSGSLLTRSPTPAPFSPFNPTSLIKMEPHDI
# HSF1, sequence (Q00613 whole entry): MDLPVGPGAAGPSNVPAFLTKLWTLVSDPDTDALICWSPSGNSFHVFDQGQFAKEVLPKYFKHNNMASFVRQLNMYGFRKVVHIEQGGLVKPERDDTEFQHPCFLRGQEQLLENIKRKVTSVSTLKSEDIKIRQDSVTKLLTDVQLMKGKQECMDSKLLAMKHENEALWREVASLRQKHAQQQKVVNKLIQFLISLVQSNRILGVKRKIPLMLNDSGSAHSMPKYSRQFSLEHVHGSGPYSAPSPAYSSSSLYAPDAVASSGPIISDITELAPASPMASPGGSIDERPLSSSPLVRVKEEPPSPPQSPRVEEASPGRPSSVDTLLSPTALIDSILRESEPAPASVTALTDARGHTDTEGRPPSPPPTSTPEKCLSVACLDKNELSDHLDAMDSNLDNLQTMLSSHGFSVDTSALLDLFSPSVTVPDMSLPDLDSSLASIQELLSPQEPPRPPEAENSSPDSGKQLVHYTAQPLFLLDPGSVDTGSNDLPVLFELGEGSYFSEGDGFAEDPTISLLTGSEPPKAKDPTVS
# ELF1, sequence (P32519 whole entry): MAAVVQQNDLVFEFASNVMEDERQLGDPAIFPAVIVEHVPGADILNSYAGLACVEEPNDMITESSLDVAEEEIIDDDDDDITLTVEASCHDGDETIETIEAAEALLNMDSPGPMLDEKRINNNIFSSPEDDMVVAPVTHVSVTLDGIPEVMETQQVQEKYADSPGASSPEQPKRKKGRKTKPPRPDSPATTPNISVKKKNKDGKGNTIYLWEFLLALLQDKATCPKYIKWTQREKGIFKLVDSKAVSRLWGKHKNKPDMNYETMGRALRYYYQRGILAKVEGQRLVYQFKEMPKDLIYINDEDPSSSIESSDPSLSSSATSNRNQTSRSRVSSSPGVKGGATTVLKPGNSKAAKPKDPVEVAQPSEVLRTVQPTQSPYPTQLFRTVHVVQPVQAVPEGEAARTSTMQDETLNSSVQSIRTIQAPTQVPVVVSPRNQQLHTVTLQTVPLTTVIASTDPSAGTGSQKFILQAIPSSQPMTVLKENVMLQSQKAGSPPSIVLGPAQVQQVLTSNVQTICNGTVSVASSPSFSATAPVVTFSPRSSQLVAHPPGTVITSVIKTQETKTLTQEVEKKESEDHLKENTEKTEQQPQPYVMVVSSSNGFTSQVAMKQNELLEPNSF
# ETV5, sequence (P41161 whole entry): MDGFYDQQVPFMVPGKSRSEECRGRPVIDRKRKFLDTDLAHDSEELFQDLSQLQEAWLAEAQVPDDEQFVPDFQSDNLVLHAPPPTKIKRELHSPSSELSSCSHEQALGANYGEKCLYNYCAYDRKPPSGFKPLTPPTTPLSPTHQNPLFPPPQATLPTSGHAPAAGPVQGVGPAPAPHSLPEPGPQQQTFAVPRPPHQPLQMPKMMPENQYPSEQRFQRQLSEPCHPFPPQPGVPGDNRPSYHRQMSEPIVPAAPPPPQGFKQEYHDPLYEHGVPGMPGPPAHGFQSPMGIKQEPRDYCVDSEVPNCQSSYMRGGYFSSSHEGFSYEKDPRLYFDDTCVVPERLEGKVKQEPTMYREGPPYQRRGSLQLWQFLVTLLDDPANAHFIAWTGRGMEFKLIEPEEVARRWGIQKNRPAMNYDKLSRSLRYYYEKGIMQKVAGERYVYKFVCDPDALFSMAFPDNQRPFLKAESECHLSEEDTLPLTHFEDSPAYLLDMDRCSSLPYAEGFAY
sequence,measurement,setting,value
TAGTAC,binding signal,[1],"1.11 fold enrichment (6-mer frequency, TF over GST control)"
same,binding signal,[2],"1.13 fold enrichment (6-mer frequency, TF over GST control)"
same,binding signal,[3],"1.22 fold enrichment (6-mer frequency, TF over GST control)"
same,binding signal,[4],"1.24 fold enrichment (6-mer frequency, TF over GST control)"
same,binding signal,[5],"1.16 fold enrichment (6-mer frequency, TF over GST control)"
same,binding signal,[6],"1.08 fold enrichment (6-mer frequency, TF over GST control)"
same,binding signal,[7],"1.07 fold enrichment (6-mer frequency, TF over GST control)"
same,binding signal,[8],"1.06 fold enrichment (6-mer frequency, TF over GST control)"
same,binding signal,[9],"1.12 fold enrichment (6-mer frequency, TF over GST control)"
same,binding signal,[10],"1.16 fold enrichment (6-mer frequency, TF over GST control)"
same,binding signal,[11],"1.14 fold enrichment (6-mer frequency, TF over GST control)"
same,binding signal,[12],"1.25 fold enrichment (6-mer frequency, TF over GST control)"
same,binding signal,[13],"1.27 fold enrichment (6-mer frequency, TF over GST control)"
same,binding signal,[14],"1.15 fold enrichment (6-mer frequency, TF over GST control)"
same,binding signal,[15],"1.16 fold enrichment (6-mer frequency, TF over GST control)"
same,binding signal,[16],"1.06 fold enrichment (6-mer frequency, TF over GST control)"
same,binding signal,[17],"1.14 fold enrichment (6-mer frequency, TF over GST control)"
same,binding signal,[18],"1.29 fold enrichment (6-mer frequency, TF over GST control)"
same,binding signal,[19],"1.14 fold enrichment (6-mer frequency, TF over GST control)"
